Experimental data published in ChEMBL document CHEMBL1961873, “Compounds: GSK PKIS; Assays: Nanosyn kinase panel” (2012).

Tests used:
[1] = biological target: T1, Inhibitor of nuclear factor kappa-B kinase subunit epsilon (Homo sapiens) (UniProt Q14164); conditions: at 1 µM;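 also: reported values are averaged percent inhibition figures against human IKKε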
T1 sequence (whole entry): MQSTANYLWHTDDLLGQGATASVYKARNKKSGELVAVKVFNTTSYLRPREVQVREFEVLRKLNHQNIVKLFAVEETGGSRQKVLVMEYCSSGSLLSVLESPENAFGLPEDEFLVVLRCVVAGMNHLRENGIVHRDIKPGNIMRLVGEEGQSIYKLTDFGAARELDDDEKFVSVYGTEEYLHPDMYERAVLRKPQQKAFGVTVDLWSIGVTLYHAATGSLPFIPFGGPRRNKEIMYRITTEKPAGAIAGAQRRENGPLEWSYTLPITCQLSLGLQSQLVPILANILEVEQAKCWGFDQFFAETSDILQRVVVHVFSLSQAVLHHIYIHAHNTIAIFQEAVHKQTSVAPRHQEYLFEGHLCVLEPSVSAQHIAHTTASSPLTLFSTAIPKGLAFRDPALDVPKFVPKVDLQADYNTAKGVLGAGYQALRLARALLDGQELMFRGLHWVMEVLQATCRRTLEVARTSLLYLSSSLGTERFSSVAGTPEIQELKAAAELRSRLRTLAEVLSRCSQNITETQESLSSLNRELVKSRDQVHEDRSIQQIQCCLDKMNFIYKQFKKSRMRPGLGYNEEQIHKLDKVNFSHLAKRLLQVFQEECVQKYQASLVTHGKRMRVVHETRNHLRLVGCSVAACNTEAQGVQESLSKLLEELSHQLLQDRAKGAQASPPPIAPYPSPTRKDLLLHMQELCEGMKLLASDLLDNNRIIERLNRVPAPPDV

[2] = biological target: T2, Serine/threonine-protein kinase Nek1 (Homo sapiens) (UniProt Q96PY6); conditions: at 0.1 µM
T2 sequence (whole entry): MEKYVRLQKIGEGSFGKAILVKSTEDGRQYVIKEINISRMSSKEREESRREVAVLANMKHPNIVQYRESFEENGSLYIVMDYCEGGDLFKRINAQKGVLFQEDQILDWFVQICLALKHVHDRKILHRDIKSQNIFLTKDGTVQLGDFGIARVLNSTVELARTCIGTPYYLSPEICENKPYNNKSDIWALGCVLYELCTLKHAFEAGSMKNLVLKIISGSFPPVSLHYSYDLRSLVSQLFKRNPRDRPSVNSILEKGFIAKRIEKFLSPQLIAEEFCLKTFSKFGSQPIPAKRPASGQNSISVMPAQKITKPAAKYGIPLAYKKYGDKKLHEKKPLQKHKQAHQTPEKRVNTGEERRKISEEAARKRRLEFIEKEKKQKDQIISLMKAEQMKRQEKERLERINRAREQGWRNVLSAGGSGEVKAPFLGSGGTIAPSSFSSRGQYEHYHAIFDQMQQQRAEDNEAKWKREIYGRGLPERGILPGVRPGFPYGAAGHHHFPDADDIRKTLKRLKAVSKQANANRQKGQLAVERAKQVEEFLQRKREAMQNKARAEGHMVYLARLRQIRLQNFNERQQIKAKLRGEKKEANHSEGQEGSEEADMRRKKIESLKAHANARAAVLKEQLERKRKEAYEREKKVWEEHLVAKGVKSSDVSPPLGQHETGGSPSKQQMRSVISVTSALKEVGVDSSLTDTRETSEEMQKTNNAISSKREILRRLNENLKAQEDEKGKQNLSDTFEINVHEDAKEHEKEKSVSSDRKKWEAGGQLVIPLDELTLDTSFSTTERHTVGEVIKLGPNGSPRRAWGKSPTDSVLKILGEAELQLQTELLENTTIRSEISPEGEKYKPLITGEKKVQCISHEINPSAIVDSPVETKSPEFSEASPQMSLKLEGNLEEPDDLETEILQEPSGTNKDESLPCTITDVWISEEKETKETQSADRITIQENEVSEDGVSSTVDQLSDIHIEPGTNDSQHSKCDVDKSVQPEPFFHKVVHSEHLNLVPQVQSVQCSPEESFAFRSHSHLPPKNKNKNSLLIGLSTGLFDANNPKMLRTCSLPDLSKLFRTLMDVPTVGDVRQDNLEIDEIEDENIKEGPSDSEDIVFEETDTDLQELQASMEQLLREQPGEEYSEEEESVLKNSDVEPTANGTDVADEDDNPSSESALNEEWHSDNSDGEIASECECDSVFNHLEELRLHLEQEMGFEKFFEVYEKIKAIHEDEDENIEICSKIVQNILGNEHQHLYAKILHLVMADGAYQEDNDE

[3] = biological target: T2, Serine/threonine-protein kinase Nek1 (Homo sapiens); conditions: at 1 µM
[4] = biological target: T3, Serine/threonine-protein kinase Nek2 (Homo sapiens) (UniProt P51955); conditions: at 0.1 µM
T3 sequence (whole entry): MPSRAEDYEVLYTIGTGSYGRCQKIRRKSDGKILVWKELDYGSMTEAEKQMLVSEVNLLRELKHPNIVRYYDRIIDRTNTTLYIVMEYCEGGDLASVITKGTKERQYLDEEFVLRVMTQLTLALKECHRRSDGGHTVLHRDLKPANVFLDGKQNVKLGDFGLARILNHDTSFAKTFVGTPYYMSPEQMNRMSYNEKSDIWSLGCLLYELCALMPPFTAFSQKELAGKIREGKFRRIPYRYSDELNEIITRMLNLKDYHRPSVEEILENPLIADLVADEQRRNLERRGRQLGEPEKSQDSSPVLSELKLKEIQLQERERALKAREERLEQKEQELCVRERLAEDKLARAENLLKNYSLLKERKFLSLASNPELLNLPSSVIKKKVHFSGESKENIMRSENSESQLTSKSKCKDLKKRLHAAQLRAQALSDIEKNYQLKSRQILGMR

[5] = biological target: T3, Serine/threonine-protein kinase Nek2 (Homo sapiens); conditions: at 1 µM
[6] = biological target: Serine/threonine-protein kinase Nek6 (Homo sapiens) (UniProt Q9HC98); conditions: at 0.1 µM
Sequence of Serine/threonine-protein kinase Nek6 (Homo sapiens) (Q9HC98 whole entry): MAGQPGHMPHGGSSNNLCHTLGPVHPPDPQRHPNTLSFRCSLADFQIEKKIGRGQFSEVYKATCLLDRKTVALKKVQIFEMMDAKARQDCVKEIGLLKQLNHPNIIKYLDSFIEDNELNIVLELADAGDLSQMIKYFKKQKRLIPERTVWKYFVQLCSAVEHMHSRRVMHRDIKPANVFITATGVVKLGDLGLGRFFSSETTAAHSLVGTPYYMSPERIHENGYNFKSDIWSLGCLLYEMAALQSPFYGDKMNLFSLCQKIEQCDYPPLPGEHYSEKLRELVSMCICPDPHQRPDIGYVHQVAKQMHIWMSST

[7] = biological target: Serine/threonine-protein kinase Nek6 (Homo sapiens) (UniProt Q9HC98); conditions: at 1 µM
[8] = biological target: Serine/threonine-protein kinase Nek7 (Homo sapiens) (UniProt Q8TDX7); conditions: at 0.1 µM
Sequence of Serine/threonine-protein kinase Nek7 (Homo sapiens) (Q8TDX7 whole entry, looked up): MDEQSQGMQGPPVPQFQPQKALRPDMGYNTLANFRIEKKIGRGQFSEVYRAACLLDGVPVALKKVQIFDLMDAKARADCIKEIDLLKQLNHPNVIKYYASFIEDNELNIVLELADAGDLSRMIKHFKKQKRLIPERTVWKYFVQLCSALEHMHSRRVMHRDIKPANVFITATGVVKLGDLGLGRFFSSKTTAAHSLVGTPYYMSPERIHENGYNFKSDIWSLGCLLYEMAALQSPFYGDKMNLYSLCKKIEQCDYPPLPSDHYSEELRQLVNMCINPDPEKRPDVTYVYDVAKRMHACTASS

[9] = biological target: Serine/threonine-protein kinase Nek7 (Homo sapiens) (UniProt Q8TDX7); conditions: at 1 µM
[10] = biological target: T4, Serine/threonine-protein kinase Nek9 (Homo sapiens) (UniProt Q8TD19); conditions: at 0.1 µM
T4 sequence (whole entry): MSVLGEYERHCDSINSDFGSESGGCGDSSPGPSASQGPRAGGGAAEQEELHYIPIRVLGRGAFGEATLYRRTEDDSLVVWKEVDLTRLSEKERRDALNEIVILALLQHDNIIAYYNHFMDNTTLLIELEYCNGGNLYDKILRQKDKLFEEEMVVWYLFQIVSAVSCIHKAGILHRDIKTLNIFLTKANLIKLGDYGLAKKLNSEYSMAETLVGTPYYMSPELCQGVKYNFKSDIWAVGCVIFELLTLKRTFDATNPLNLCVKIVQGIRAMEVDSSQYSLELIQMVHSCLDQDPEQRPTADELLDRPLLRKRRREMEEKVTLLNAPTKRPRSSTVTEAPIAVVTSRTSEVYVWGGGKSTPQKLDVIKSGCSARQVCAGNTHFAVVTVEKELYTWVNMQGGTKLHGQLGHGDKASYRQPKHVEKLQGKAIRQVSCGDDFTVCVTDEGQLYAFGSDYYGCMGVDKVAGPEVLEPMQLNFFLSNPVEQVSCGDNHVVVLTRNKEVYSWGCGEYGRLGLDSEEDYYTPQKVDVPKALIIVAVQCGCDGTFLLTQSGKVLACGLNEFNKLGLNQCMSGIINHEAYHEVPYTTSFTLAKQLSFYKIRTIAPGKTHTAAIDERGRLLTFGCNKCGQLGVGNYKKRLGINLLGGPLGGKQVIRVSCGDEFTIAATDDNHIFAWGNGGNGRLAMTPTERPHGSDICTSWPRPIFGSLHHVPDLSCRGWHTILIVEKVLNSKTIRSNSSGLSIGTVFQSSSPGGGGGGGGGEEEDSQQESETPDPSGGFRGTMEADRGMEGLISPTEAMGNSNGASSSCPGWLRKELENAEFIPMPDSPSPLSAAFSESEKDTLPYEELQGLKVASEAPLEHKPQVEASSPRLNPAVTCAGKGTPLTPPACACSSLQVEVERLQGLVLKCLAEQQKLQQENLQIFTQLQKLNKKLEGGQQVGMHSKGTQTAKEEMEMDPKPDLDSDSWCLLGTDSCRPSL

[11] = biological target: T4, Serine/threonine-protein kinase Nek9 (Homo sapiens); conditions: at 1 µM
[12] = biological target: Serine/threonine-protein kinase PLK1 (Homo sapiens) (UniProt P53350); conditions: at 0.1 µM
Sequence of Serine/threonine-protein kinase PLK1 (Homo sapiens) (P53350 whole entry): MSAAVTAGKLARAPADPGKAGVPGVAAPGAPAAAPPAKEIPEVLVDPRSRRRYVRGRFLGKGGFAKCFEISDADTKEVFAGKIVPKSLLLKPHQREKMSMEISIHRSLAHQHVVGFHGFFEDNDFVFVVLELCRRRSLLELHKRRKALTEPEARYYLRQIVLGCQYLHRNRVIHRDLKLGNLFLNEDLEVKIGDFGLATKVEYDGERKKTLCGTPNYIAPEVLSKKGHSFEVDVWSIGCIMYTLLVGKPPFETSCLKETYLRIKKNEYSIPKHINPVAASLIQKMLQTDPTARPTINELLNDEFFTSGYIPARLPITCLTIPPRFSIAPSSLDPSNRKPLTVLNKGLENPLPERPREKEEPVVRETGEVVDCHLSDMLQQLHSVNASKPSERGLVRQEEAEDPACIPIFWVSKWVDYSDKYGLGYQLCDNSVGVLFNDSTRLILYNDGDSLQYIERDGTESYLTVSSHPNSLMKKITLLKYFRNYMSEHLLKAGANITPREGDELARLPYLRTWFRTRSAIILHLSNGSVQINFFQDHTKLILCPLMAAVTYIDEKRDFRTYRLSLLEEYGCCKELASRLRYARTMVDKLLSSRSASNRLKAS

[13] = biological target: Serine/threonine-protein kinase PLK1 (Homo sapiens) (UniProt P53350); conditions: at 1 µM
[14] = biological target: T5, Dual specificity protein kinase TTK (Homo sapiens) (UniProt P33981); conditions: at 0.1 µM
T5 sequence (whole entry): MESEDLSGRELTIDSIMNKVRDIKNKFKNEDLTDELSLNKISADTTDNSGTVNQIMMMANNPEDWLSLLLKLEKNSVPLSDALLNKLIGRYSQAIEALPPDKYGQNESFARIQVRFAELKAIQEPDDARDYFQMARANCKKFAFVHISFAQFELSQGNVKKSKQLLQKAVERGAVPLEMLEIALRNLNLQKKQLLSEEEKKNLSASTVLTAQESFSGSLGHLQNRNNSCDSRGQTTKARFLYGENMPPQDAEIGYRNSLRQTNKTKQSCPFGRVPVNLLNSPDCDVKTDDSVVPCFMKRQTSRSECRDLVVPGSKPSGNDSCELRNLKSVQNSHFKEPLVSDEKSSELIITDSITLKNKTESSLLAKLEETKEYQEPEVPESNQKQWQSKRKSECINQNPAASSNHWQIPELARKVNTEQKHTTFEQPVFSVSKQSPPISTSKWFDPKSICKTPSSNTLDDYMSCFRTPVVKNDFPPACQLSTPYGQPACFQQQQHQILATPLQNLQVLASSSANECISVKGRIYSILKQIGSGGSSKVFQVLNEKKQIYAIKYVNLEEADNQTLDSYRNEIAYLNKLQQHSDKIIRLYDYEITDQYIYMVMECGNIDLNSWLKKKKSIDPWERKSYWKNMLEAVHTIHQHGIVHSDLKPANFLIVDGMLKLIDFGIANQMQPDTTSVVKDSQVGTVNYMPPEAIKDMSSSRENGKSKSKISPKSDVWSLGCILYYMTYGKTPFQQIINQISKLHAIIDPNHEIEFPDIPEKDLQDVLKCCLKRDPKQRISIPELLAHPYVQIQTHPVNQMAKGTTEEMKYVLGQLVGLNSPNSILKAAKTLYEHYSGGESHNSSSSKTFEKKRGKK

[15] = system: T6, Receptor-type tyrosine-protein kinase FLT3 (Homo sapiens), P36888 [D835Y]; conditions: at 1 µM
T6 sequence (whole entry): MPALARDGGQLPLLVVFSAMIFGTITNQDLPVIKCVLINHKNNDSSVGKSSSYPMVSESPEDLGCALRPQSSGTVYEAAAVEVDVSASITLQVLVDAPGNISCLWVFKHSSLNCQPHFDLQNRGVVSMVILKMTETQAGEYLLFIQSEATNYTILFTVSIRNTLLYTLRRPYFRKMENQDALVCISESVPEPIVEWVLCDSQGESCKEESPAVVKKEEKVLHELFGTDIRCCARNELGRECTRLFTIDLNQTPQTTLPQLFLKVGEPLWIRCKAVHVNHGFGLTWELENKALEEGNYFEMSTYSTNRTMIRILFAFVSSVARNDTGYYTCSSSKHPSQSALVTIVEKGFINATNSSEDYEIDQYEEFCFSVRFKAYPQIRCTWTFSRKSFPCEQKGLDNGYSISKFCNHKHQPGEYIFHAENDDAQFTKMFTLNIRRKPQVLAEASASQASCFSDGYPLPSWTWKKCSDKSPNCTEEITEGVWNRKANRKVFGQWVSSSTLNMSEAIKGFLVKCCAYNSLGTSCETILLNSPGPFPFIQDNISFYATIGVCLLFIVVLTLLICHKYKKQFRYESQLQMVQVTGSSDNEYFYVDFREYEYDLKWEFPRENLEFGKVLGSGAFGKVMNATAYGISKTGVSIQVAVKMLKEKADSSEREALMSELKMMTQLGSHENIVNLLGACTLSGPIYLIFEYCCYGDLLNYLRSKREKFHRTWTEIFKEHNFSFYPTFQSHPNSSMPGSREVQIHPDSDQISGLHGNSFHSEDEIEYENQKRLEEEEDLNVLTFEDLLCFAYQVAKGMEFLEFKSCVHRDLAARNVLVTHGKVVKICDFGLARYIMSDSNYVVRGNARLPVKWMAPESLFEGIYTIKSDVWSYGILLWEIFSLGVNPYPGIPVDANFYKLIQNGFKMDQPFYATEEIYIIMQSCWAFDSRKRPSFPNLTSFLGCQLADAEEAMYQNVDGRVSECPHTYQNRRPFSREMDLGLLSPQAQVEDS

[16] = biological target: Vascular endothelial growth factor receptor 3 (Homo sapiens) (UniProt P35916); conditions: at 0.1 µM
Sequence of Vascular endothelial growth factor receptor 3 (Homo sapiens) (P35916 whole entry): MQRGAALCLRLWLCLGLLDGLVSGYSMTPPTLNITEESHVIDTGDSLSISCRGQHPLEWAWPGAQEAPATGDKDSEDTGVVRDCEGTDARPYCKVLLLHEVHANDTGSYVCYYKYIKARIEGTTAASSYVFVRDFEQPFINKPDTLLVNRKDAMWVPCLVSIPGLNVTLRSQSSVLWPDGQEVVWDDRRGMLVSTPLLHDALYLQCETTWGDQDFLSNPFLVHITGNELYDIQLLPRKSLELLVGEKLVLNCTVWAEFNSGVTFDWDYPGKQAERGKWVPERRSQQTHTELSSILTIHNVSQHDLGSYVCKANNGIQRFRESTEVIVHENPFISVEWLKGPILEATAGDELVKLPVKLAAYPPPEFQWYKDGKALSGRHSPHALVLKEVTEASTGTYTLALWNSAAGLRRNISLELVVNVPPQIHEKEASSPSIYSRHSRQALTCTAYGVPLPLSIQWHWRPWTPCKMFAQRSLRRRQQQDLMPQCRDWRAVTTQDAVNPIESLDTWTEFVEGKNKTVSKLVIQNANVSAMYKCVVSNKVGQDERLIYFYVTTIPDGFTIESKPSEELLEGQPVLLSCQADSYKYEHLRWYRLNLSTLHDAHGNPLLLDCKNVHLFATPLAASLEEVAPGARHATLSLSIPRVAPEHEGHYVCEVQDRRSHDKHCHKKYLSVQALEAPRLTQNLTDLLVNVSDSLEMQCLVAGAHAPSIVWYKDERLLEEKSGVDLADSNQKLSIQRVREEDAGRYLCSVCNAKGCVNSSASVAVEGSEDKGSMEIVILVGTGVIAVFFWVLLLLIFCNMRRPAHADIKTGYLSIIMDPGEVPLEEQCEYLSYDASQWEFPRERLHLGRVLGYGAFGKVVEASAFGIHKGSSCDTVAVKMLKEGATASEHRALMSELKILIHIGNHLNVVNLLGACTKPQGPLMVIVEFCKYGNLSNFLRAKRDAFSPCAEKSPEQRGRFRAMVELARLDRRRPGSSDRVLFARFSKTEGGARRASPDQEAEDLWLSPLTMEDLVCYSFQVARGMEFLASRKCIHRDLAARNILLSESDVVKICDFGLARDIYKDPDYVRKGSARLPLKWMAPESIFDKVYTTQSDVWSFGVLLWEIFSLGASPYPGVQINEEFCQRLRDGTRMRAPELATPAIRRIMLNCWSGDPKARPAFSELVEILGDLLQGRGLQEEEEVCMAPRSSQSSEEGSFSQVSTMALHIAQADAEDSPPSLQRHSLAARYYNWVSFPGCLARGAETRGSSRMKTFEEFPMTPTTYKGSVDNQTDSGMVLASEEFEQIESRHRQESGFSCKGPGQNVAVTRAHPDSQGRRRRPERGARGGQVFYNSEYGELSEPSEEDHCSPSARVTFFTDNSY

[17] = biological target: Vascular endothelial growth factor receptor 3 (Homo sapiens) (UniProt P35916); conditions: at 1 µM
[18] = biological target: Macrophage colony-stimulating factor 1 receptor (Homo sapiens) (UniProt P07333); conditions: at 0.1 µM
Sequence of Macrophage colony-stimulating factor 1 receptor (Homo sapiens) (P07333 whole entry): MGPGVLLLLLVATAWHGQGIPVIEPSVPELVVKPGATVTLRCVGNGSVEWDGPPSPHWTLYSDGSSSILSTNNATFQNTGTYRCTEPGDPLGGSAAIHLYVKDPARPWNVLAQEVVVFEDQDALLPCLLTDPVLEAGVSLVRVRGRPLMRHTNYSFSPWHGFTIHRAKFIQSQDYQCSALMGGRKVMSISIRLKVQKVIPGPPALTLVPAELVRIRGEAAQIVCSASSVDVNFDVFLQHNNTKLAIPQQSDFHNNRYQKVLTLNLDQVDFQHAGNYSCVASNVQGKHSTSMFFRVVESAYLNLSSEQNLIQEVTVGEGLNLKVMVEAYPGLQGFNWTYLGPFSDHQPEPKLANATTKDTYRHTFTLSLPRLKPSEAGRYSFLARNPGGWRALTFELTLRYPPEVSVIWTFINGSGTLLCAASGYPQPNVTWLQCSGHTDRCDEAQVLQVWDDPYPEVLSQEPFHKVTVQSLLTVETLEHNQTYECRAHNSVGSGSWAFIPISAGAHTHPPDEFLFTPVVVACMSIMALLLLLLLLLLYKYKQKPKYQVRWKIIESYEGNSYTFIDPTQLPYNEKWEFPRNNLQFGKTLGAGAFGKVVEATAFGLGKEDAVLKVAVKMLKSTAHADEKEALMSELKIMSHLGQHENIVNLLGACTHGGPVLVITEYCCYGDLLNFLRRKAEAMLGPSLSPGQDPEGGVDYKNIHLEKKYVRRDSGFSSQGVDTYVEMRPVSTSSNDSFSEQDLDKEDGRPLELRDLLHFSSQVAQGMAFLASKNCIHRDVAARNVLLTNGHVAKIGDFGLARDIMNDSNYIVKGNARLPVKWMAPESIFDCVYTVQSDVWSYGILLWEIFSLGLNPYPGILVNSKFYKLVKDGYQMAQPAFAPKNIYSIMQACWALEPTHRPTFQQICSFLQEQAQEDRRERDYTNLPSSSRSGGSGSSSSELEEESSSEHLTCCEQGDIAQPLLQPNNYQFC

[19] = biological target: Macrophage colony-stimulating factor 1 receptor (Homo sapiens) (UniProt P07333); conditions: at 1 µM
[20] = biological target: Tyrosine-protein kinase Fyn (Homo sapiens) (UniProt P06241); conditions: at 0.1 µM
Sequence of Tyrosine-protein kinase Fyn (Homo sapiens) (P06241 2-537 limits assumed): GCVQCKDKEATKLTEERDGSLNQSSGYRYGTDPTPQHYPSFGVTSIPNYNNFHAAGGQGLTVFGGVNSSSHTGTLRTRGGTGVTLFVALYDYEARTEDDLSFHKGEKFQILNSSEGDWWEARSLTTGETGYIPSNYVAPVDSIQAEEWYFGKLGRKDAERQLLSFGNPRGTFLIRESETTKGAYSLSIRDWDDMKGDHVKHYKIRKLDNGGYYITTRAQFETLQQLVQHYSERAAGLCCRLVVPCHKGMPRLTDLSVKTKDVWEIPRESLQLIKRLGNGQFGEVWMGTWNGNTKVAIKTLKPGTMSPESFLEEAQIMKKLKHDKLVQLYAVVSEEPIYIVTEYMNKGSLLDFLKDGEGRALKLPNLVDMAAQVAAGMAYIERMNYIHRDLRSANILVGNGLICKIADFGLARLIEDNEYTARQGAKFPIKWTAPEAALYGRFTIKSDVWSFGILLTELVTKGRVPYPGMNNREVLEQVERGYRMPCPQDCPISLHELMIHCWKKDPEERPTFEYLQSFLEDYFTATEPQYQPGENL

`Nc1ncc(-c2cccc(S(N)(=O)=O)c2)c2scc(-c3ccc(F)c(Cl)c3)c12` was tested, and the inhibition [1] was 6.28%, the inhibition [2] was 1.83% and the inhibition [3] was 3.98%. It also gave an inhibition [4] of 4.7%, an inhibition [5] of 4.74% and an inhibition [6] of 2.28%. For the same compound, the inhibition [7] was 3.81%, the inhibition [8] was 3.41% and the inhibition [9] was -0.15%. The inhibition [10] was 5.04%, the inhibition [11] was -0.67% and the inhibition [12] was 4.55%. The inhibition [13] was 2.5%, the inhibition [14] was 5.8% and the inhibition [15] was -1.46%. For the same compound, the inhibition [16] was 5.73%, the inhibition [17] was 12.6% and the inhibition [18] was 6.9%. The inhibition [19] was 43.7% and the inhibition [20] was 7.81%.
